Source: PubChem (National Center for Advancing Translational Sciences (NCATS))
The list is not random: actives were taken first. Their share in the collection is about 15%.
VP16 counter: Gal4-VP16 reporter inhibition counter-screen; Drosophila S2 Gal4-VP16 UAS-luciferase, luminescence, 20 h; Potency, µM (highest dose often 53.6 µM), hits mostly inhibitors; actives 3.5% (n = 310,000); AID 2546;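 further: Gal4-VP16 expression switched on by copper sulfate through the metallothionein promoter; nearly all actives have a fitted effect of over 50% in size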
TDP1 cell CPT: DT40-hTDP1 cell growth loss with CPT | chicken DT40 Tdp1-/-;hTDP1 cells + 20 nM CPT, ATP luminescence, 48 h | actives 12% (n = 420,000) | Potency, µM (highest dose often 46.2 µM), hits mostly inhibitors; further: nearly all actives have a fitted effect of over 55% in size
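Chicken DT40 Tdp1-/- cells stably complemented with human TDP1 were seeded at 400 cells/well in medium containing 20 nM camptothecin, exposed to pin-transferred compounds, and grown at 37 °C for at least 48 hr. Viability was read as ATP luminescence.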
DT40 TDP1 no CPT: qHTS for Inhibitors of human tyrosyl-DNA phosphodiesterase 1 (TDP1): qHTS in cells in absence of CPT. actives 15% (n = 420,000). DT40 Tdp1-/- hTDP1 cells, no CPT, ATP luminescence, 48 h. AID 686978, 2013. Potency, µM (doses to about 46.2 µM), most hits filed as inhibitors; further: nearly all actives have a fitted effect of over 55% in size
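Luminescent ATP content (CellTiter-Glo) served as the growth readout. Knockout chicken DT40 cells expressing human TDP1 were exposed to compounds without camptothecin for a minimum 48 hr at 37 °C.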
ELG1 repair inh: blocks ELG1-dependent DNA repair in HEK293T cells; AID 504467; Potency, µM (highest dose often 46.1 µM), actives largely listed as inhibitors; actives 2.3% (n = 330,000); HEK293T ELG1-luciferase reporter, luminescence, 16 h; DNA damage induced by 5-fluorouridine; further: nearly all actives have a fitted effect of over 55% in size
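Quantitative HTS, concentration-response format. 2,000 cells/well co-treated with 5-fluorouridine and compound, 16 hr in 5% CO2 at 37 °C; ONE-Glo luminescence read after 30 min.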
ALOX12 inh: inhibitors of human 12S-lipoxygenase ALOX12; purified 12hLO, xylenol orange hydroperoxide absorbance; Potency, µM (highest dose often 108 µM), most hits filed as inhibitors; actives 1.1% (n = 580,000)
Target sequence (P18054 whole entry, looked up): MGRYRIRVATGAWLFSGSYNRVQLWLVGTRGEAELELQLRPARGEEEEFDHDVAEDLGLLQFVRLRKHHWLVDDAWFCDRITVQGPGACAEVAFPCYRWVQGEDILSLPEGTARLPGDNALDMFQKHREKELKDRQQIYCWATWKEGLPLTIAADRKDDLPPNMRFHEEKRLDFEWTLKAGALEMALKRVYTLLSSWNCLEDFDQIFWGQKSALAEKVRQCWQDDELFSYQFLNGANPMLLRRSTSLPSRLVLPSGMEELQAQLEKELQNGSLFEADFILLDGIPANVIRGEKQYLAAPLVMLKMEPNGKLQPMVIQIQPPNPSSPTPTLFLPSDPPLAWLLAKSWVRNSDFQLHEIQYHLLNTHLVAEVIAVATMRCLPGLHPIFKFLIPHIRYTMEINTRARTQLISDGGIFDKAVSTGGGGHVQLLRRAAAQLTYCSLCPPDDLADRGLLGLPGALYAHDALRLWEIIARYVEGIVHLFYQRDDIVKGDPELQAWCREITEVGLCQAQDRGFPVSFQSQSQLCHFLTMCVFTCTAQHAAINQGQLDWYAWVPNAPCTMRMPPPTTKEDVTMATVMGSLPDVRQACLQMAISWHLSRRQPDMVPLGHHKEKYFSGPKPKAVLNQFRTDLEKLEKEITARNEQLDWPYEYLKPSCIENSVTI
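Hydroperoxide product was detected by ferrous iron/xylenol orange as the 573 to 405 nm absorbance ratio. Arachidonic acid at 40 uM (final) was turned over for 30 min at room temperature by 150 nM human 12hLO, pH 7.0 Hepes buffer, after 15 min compound preincubation.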
RORg inh: blocks mouse ROR gamma transcriptional activity. P51450. Drosophila S2 Gal4-RORgamma UAS-luciferase reporter, 20 h. Potency, µM (highest dose often 53.6 µM), usual class: inhibitors. actives 5.4% (n = 310,000). AID 2551; further: nearly all actives have a fitted effect of over 60% in size
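In this cell-based reporter format, copper sulfate (700 uM final) drives Gal4–ROR gamma fusion expression from a metallothionein promoter in Drosophila Schneider cells; compounds preincubated 1 hr, reporter read after 20 hr at ambient temperature.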
Hits are given with their value; n = inactive; u = inconclusive; x = not tested or not shown; [ ] = remark or other dose. The call rests on the fitted dose curve; in most records, active means well fitted curve in the direction sought with a large enough effect; inconclusive means small, poorly fitted or top-dose-only effect, or another doubt; inactive means no such curve, though single readings can be large; an effect the other way counts as inactive or inconclusive.

SMILES	VP16 counter	TDP1 cell CPT	DT40 TDP1 no CPT	ELG1 repair inh	ALOX12 inh	RORg inh
CCc1cccc(CC)c1-n1c(-c2cccnc2)n[nH]c1=S	16µM	n	n	n	u	3.5µM
O=C(c1ccoc1)N1CCN(c2cc(-c3ccccc3)nc3cc(-c4ccccc4)nn23)CC1	x	18µM	16µM	x	u	x
Cc1ccccc1Cn1c2ccccc2c2cnn(CC(=O)N3CCC(C)CC3)c(=O)c21	x	20.6µM	14.6µM	x	u	x
O=[N+]([O-])c1ccc(/C=C2\C=C(C(O)c3ccc([N+](=O)[O-])cc3)c3ccccc32)cc1 (configuration not stated)	x	6.3µM	4.5µM	x	x	x
COC(=O)c1cc(=O)n(Cc2ccc(OC)c(OC)c2)c(=Nc2ccc(F)cc2)s1	u	16µM	15µM	u	n	u
O=C(NC(=S)NNC(=O)c1ccccc1O)c1ccc(F)cc1	u	u	u	n	u	n[1.91 µM]
O=C1C=CC(=O)N1c1ccc2c(c1)C(NC(=O)C(F)(F)F)c1ccccc1-2 (configuration not stated)	x	1.3µM	1.84µM	x	u	x
COC(=O)c1cccc(-c2nc(C3CC(=O)N(c4ccc(F)c(Cl)c4)C3)no2)c1 (configuration not stated)	x	x	x	x	n	x
CCOc1ccc(CNC(=O)Cn2nc(C)c3nn(-c4ccc(Cl)cc4)c(C)c3c2=O)cc1	x	n	n	x	n	x
CCC(C(=O)N1CCN(c2ccc(F)cc2)CC1)n1cnc2ccccc2c1=O (configuration not stated)	x	x	x	x	n	x
O=C(O)CCn1ncc2cc(OCc3ccc(-c4ccncc4)cc3)ccc21	x	x	x	x	n	x
Cc1ccc(C)c(-n2ccnc2SC2CCCCC2=O)c1 (configuration not stated)	x	x	x	x	n	x
O=C(CSc1nc(Cl)nc2nc[nH]c12)Nc1ccc(OC(F)(F)F)cc1	x	x	x	x	n	x
CC(O)(c1ccc(Cl)cc1)c1ccc(Cl)cc1	u	x	x	x	x	n
CCN(CC)c1ccc(N=Cc2ccc(N(CC)CC)cc2O)cc1	u	u	u	n	u	n
C/C(=N\NC(N)=S)C1CCCCCCCCCCC1	x	x	x	x	n	x
Oc1c(C(c2cccs2)N2CCN(c3cccc(Cl)c3)CC2)sc2ncnn12 (configuration not stated)	n	u	23µM	n	n	n
CC(=O)NC(C)(c1ccccc1)c1nc(-c2ccc(S(C)(=O)=O)cc2)cs1 (configuration not stated)	x	u	n	x	n	x
CC(C)CC(=O)N1C(C(=O)NCC2CCCO2)COC12CCC(C)CC2 (configuration not stated)	x	x	x	x	n	x
Clc1ccc2[nH]c3c(NCC4CCCO4)ncnc3c2c1 (configuration not stated)	u	x	x	u	n	n
COC(=O)C1CCN(C(=O)COC(=O)c2cc(-c3ccccc3)nc3ccc(OC)cc23)CC1	x	u	u	18µM	x	x
CCOC(=O)C(C)On1c(-c2ccccc2)nc2ccc([N+](=O)[O-])cc21 (configuration not stated)	n	u	18µM	u	u	u
CN(C)C(=O)c1ccc(S(=O)(=O)NCc2ccc(Cl)cc2)s1	x	u	u	x	n	x
COc1ccc(-c2noc(CSc3nc4ccccc4c(=O)n3-c3ccccc3)n2)cc1OC	n	u	u	n	n	n
Cc1ccc(CCNC(=O)c2cnc3c(-c4ccc(F)cc4)c(C)nn3c2C)cc1	x	n	n	x	n	x
SMILES	VP16 counter	TDP1 cell CPT	DT40 TDP1 no CPT	ELG1 repair inh	ALOX12 inh	RORg inh
Cc1c(NC(=S)NC(=O)C(C)(C)C)cccc1[N+](=O)[O-]	20µM	n	u	n	u	14.1µM
CCc1ccc(NC(=O)CC2C(=O)N(c3cccc(C)c3)C(=O)N2Cc2ccco2)cc1 (configuration not stated)	x	16µM	26µM	x	u	x
Cc1cccc(/C=C/c2nc3ccccc3c(=O)[nH]2)c1	n	20.6µM	14.6µM	u	n	n
O=C(C1COc2ccccc2O1)N1CCN(Cc2cc(=O)oc3cc(O)ccc23)CC1 (configuration not stated)	x	x	x	x	n	x
Cc1ccc(C2=NN=C(NC(=O)CSc3nnc4c5ccccc5n(C)c4n3)SC2)cc1	n	10µM	9.2µM	u	x	n
Cc1ccc(NCc2nnc(SCc3ccc(C#N)cc3)n2Cc2ccco2)c(C)c1	n	u	23µM	n	u	n
COc1ccc(-c2cc(C(=O)N3CCN(S(=O)(=O)c4ccccc4)CC3)[nH]n2)cc1	n	20.6µM	u	u	u	u
CCOc1ccccc1NC(=O)C(CC(C)C)NC(=O)C1CCC(C)CC1 (configuration not stated)	n	18µM	u	n	n	n
CC(C)=NNc1nc(-c2ccccc2)cs1	n	u	u	u	u	u
CCOC(=O)c1c(C)[n+](-c2ccc(C)cc2)c(CC)c2cc(OC)c(OC)cc12	n	2.06µM	2.59µM	n	n	u
COc1ccc2[nH]c(C)c(CCNC(=S)Nc3ccccc3OC)c2c1	n	18.4µM	23.1µM	u	u	10µM
Cc1ccc(C(C)C)c(OCc2nnc(SCC(=O)Nc3ncc(C)s3)n2C)c1	u	18µM	u	u	n	n
COc1ccc(C(=O)COC(=O)c2cc(C)nc3c(C)cccc23)cc1	x	x	x	x	n	x
COc1ccc(C)cc1NC(=O)c1ccc2c(=O)n3c(nc2c1)CCCCC3	n	15µM	u	u	n	n
Cc1ccc(Cl)cc1N1CCN(C(=O)c2ccc(NC(=O)c3nsc4ccccc34)cc2)CC1	x	u	18.4µM	x	n	x
COc1ccccc1/C=C\C(=O)O	n	n	n	x	x	n
O=C(NCc1ccccc1)N1CCCC(c2nc(CCOc3ccc(F)cc3)no2)C1 (configuration not stated)	x	x	x	x	n	x
CCCCCC(=O)N1C[C@H](n2cc(COC(=O)c3ccccc3)nn2)[C@@H](O)C[C@@H]1c1ccc(Cl)cc1	x	u	16µM	x	u	x
O=C(CN1C(=O)c2cccnc2Oc2ccc(Cl)cc21)NC1CCCC1	n	n	14.6µM	u	n	n
CC1C(=O)N(Cc2cn(CCC3OCCO3)nn2)CCS(=O)(=O)N1Cc1ccc(-c2cccc(CO)c2)cc1 (configuration not stated)	x	n	n	x	n	x
O=C(Nc1ccccc1Cl)C1CCCN(c2ncnc3nc[nH]c23)C1 (configuration not stated)	x	x	x	x	n	x
O=C(NC[C@H]1Cn2c(-c3ccccc3)cnc2CO1)c1cnccn1	x	x	x	x	n	x
Cc1nc2ccc(S(=O)(=O)N3CCCCC3)cc2s1	n	n	n	n	n	n
CCCCCNC(=O)CCCC(=O)NCCCCC	x	x	x	x	n	x
Fc1ccc2nc(CO[C@H]3CN(Cc4ccc5ccccc5n4)C[C@H]3F)[nH]c2c1	x	x	x	x	n	x
NC(N)=Nc1nc2ccc([N+](=O)[O-])cc2[nH]1	n	n	29µM	n	n	n
C=CCn1c(=O)c(C(=O)NCCc2ccc(Cl)cc2)c(O)c2cc(OC)c(OC)cc21	n	n	n	n	n	n
CCC(=O)c1ccc(OCC(=O)NCCC2=CCCCC2)c(OC)c1	n	u	u	n	n	n
O=[N+]([O-])c1ccc(/C=N/Nc2nc(N3CCOCC3)nc(N3CCOCC3)n2)cc1	n	x	x	u	x	n
